# Data as given in PubChem BioAssay (NCI).
# The panel holds about 79,000 compounds, 15% with a hit somewhere; the sample as a whole holds those more often. The source made the active and inactive calls. No stated cut-off is given here; in the data, active means growth inhibition above about 70%; inactive means the rest.
# Assay: NCI Yeast Anticancer Drug Screen. Data for the mlh1 rad18 strain (AID 175)
# Settings: S. cerevisiae mlh1 rad18 strain growth inhibition; at 50.0 µM; hits give high values
# Method in brief: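 Compound-treated yeast growth, normalised to vehicle controls. Strain bears defined DNA repair mutations.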
row,SMILES,growth inhibition
1,O=[N+]([O-])c1cccc(S(=O)(=O)N/N=C/c2cc(I)cc([N+](=O)[O-])c2O)c1,45.9% (inactive)
2,COc1cc(N=Nc2cccc(S(N)(=O)=O)c2)c2ccccc2c1N,95.8% (active)
3,O=S(=O)(c1ccc(O)cc1)c1ccc(Cl)cc1,48.2% (inactive)
4,C[N+](C)=c1ccc2nc3c(cc(NCCCNc4cc5oc6cc(=[N+](C)C)ccc-6nc5c5ccccc45)c4ccccc43)oc-2c1,65.1% (inactive)
5,CC(C)(C)C(=O)/C=C/c1ccc2ccccc2n1,77.8% (active)
6,CSc1ccc(/C=N/NC(N)=S)cc1,84.7% (active)
7,CN(C)c1ccc(/C=C(\C#N)c2c(F)cccc2F)cc1,0.45% (inactive)
8,O=C(/C=C\c1ccccc1)N1c2ccccc2CC1c1c[nH]c2ccccc12 (stereo not given),12.2% (inactive)
9,COc1cccc(C2c3cc4c(cc3OC(Nc3ccccc3)C2C)OCO4)c1O (stereo not given),96.5% (active)
10,CC(/C=C/c1cccs1)=N\C(=S)NC(N)=S,25.9% (inactive)
11,C=C1C(=O)O[C@H]2[C@H](OC(C)=O)[C@@H](C)CCC/C(C)=C/CC[C@@]3(C)O[C@@H]3C[C@@H]12,92.3% (active)
12,CC(=O)O/C=C\COC(C)=O,39.3% (inactive)
13,Cn1cc(NC(=O)c2cc(NC(=O)CCCCCCCCC(=O)Nc3cc(C(=O)Nc4cc(C(=O)NCCC(N)N)n(C)c4)n(C)c3)cn2C)cc1C(=O)NCCC(=N)N,90% (active)
14,CCCCCCCNCCCCCC,48.6% (inactive)
15,Cc1ccc(S(=O)(=O)N(c2ccccc2-c2ccccc2)C(C)C(=O)O)cc1 (stereo not given),94.3% (active)
16,CCCN1C(=O)c2ccccc2C1=O,9.5% (inactive)
17,CCC(CC)COC(=O)c1ccc(O)c(O)c1,98.9% (active)
18,COc1ccc(C2SCC(=O)N2c2nncs2)cc1 (stereo not given),13.8% (inactive)
19,O=NN(CCCl)C(=O)Oc1cc(Cl)c(Cl)cc1Cl,91% (active)
20,O=C(c1ccccc1)c1ccccc1S(=O)(=O)Nc1ccccc1,72.8% (active)

row,SMILES,growth inhibition
1,O=S(O)CCCCCSSc1ccccc1,48.9% (inactive)
2,Cc1ccc(C)c(N2C(=O)C(=O)C(c3nc4ccccc4o3)/C(=N\NC(=O)c3ccccc3O)C2=O)c1 (stereo not given),71.9% (active)
3,Nc1ccc2ccccc2c1Cc1c(O)ccc2ccccc12,95.7% (active)
4,CN(C)CCC(=O)C(=Cc1cc(Cl)cc(Cl)c1)C(=O)CCN(C)C,97.5% (active)
5,COC(=O)c1c(C(N)=O)c(C)n(NC(=O)c2ccccc2)c1C,11.5% (inactive)
6,O=C(O)/C(=C/c1c(O)ccc2ccccc12)c1csc(-c2nc(/C(=C\c3c(O)ccc4ccccc34)C(=O)O)cs2)n1,88% (active)
7,O=C(O)c1c2c(cc3c1CC1(Cc4cc5c(cc4C1=O)CCC5)C3)CCC2 (stereo not given),86.5% (active)
8,CCc1cccc(C(C)(C)C)c1NC(=S)N/C=C(\c1ccccc1)S(=O)Cc1ccccc1 (stereo not given),69.8% (inactive)
9,O=[N+]([O-])c1ccc(N/N=C/COCCO)c([N+](=O)[O-])c1,62% (inactive)
10,O=C(O)CSc1nc(-c2ccccc2)c(-c2ccccc2)n1-c1ccccn1,11.2% (inactive)
11,C[C@]12CCC(=O)C=C1CC[C@@H]1[C@@H]2[C@@H](O)C[C@@]2(C)[C@H]1CC[C@]2(O)C(=O)COC(=O)C1CCCC1,72.2% (active)
12,C[C-](O)O.O/C(=C\[C-](O)c1ccccc1)c1ccccc1.O/C(=C\[C-](O)c1ccccc1)c1ccccc1.[Nd+3] (stereo not given),85.9% (active)
13,[Cl][Pt+2]([Cl])([Cl])[Cl].[NH-]CC1(C[NH-])CCCC1,83.5% (active)
14,CSc1ccc2c(c1)S[S@@](=O)N2,62.5% (inactive)
15,O=S=C(c1ccccc1)N(Cc1ccccc1)Cc1ccccc1,94.2% (active)
16,NNc1c(Cl)c(F)c(Cl)c(F)c1Cl,66.7% (inactive)
17,Cc1ccc(C)c(N2C(=O)C(=O)C(c3nc4ccccc4o3)C(=O)C2=O)c1,98.8% (active)
18,NC(=S)N/N=C/c1ccc(Cl)s1,87% (active)
19,O=c1[nH]ccc(CNC23CC4CC(CC(C4)C2)C3)c1O,81.5% (active)
20,CN(C)CCSc1cc(-c2ccccc2)c2ccccc2n1,78.2% (active)
